The values that follow come from PubChem BioAssay (NCATS).

Where “and” joins values, the source holds several entries; their conditions need not be identical. Equal values may be shown once. Records with an inconclusive call do not appear.

This experiment can be described thus: qHTS Assay for Lipid Storage Modulators (AID 1519). To be noted: Drosophila S3 cells, BODIPY lipid droplet/cell ratio, laser cytometry; measured here: lipid channel max response; cells loaded with oleic acid. The gist of the method:
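Cells seeded at 5,000 per well were treated with compounds over a concentration series and loaded with oleic acid (400 uM, as added). Lipid droplet fluorescence (488 nm excitation, 500-530 nm channel) was read by laser-scanning cytometry and normalized to 20 uM Triacsin C.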
A general note: In qHTS, concentration-response curves come from the screen itself.
Take `C[N+]1(C)CCC(=C(c2ccccc2)c2ccccc2)CC1`: the max response is 0.67%. With `CCN1CCCC(OC(=O)C(c2ccccc2)c2ccccc2)C1` (stereo not given), the max response is -14.3%. The value for `CCOC(=O)Nc1ccc2c(c1)N(C(=O)CCN1CCOCC1)c1ccccc1S2` was -3.86%. `CN(C)CCOC(=O)C(c1ccccc1)C1(O)CCCC1` (stereo not given): the max response came out at 27.5%. As to `CCCCNc1ccc(C(=O)OCCOCCOCCOCCOCCOCCOCCOCCOCCOC)cc1`, the max response is -4.96%. The value for `CC(=O)NCCCCCC(=O)O` was 14.8%; that for `CCCCC(CC)CN1CN(CC(CC)CCCC)CC(C)(N)C1` (stereo not given) was 41.5%. With `CC(=O)Nc1ccc(S(=O)(=O)Nc2ccc([N+](=O)[O-])cc2)cc1`, the max response came out at 18.4%.

For the compound `COC(=O)C(c1ccccc1Cl)N1CCc2sccc2C1` (stereo not given), the max response is 15.9%.

For `COc1ccc(CN(CCN(C)C)c2ncccn2)cc1`, the max response turned out to be 17.3%. On to `COc1cc(C)nc(-n2nc(C)cc2OC)n1`, for which the max response is -3.43%. In the case of `NS(=O)(=O)c1cc(C(=O)O)cc(N2CCCC2)c1Oc1ccccc1`, the max response was -6.59%. The value for `CN1CCC(OC(c2ccccc2)c2ccccc2)CC1` was -25.4%; that for `CCOC(=O)c1ccc(N)cc1` was -0.169%; that for `CCc1cc(Cl)c(OC)c(C(=O)NC[C@@H]2CCCN2CC)c1O` was -19.5%.

For the compound `Cc1c(-c2ccccc2)oc2c(C(=O)OCCN3CCCCC3)cccc2c1=O`, the max response stood at 7.37%. Take `COc1cc(C(=O)NCc2ccc(OCCN(C)C)cc2)cc(OC)c1OC`: the max response was -7.91%. On to `CC(C(=O)O)c1cccc(Oc2ccccc2)c1` (stereo not given), for which the max response was found to be 29.6%. In the case of `CC(C)NCC(O)c1ccc2ccccc2c1` (stereo not given), the max response was 21.3%. For `O=C(O)P(=O)(O)O`, the max response was 24.7%. On to `CCCCCN=C(N)N/N=C/c1c[nH]c2ccc(OC)cc12`, for which the max response was 28.4% and 15.4%. For `CCN(CC)CCOc1ccc2c(c1)C(=O)c1cc(OCCN(CC)CC)ccc1-2`, the max response worked out at 9.04%. In the case of `CCCCc1cc2ccccc2c(OCCN(C)C)n1`, the max response is -12.3%. Regarding `N=C(N)N1CCc2ccccc2C1`, the max response is -6.4%. As for `C[N+]12CCC(CC1)C(OC(=O)C(O)(c1ccccc1)c1ccccc1)C2` (stereo not given), the max response stood at 15.6%.

Take `CC(=O)NO`: the max response stood at 28.9%. In the case of `Cc1cc(-c2ccccc2)nnc1NCCN1CCOCC1`, the max response was -4.28%. On to `Nc1ccc(S(=O)(=O)Nc2cnc3ccccc3n2)cc1`, for which the max response was -10.6%. Consider `Cc1ncc(CO)c(C=O)c1O`, for which the max response is -15.3%.

In the case of `CCC(Cc1c(I)cc(I)c(N)c1I)C(=O)O` (stereo not given), the max response was 27.1%. As for `OCCOCCN1CCN(C2=Nc3ccccc3Sc3ccccc32)CC1`, the max response was 19.3%. For the compound `Nc1ccc(C(=O)NCC(=O)O)cc1`, the max response came to 0.146%. For `CCCc1ncc(C[n+]2ccccc2C)c(N)n1` the value was 0%; for `O=C1C(=O)c2ccccc2C(O)=C1C1CCC(c2ccc(Cl)cc2)CC1` (stereo not given), 21.8%. Regarding `CC[C@H](c1ccc(O)cc1)[C@@H](CC)c1ccc(O)cc1`, the max response was -23.9%.
